Measured values: PubChem BioAssay AID624123 (The Scripps Research Institute Molecular Screening Center, 2012)
Unmarked numbers belong to inactive results. No rule for the calls is given here.

Assay: GFP fluorescence inhibitors and quenchers, late-stage follow-up, artefact control for Rin1-Abl interaction inhibitor project, biochemical, dose response, round 1 (AID 624123)
Settings: GFP fluorescence interference/quenching counterscreen

| SMILES | IC50 [µM] |
| --- | --- |
| CN(C(=O)c1ccc(NC(=O)Cc2ccc(NC(=O)C3CCN(C(=O)c4cccc(F)c4)CC3)cc2)cc1)C1CC1 | > 67.5 |
| CN(C(=O)c1ccc(NC(=O)Cc2ccc(NC(=O)C3CCN(C(=O)c4ccccc4)CC3)cc2)cc1)C1CC1 | > 67.5 |
| CN(C(=O)c1ccc(NC(=O)Cc2ccc(NC(=O)C3CCN(C(=O)c4ccc(F)cc4)CC3)cc2)cc1)C1CC1 | > 67.5 |
| COc1ccc(C(=O)N2CCC(C(=O)Nc3ccc(CC(=O)Nc4ccc(C(=O)N(C)C5CC5)cc4)cc3)CC2)cc1 | > 67.5 |
